The panel holds about 83,000 compounds, 20% with a hit somewhere; the sample as a whole holds those more often.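 Cell lines were cultured in 96-well plates, exposed to a single compound concentration, and assessed for percent growth 48 hours later.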 A number with no mark means an inactive call. Calls of active or inactive are those of the source.
system: NCI-H522 lung; assay: NCI-60 one-dose screen, 48 h (100 = growth as untreated, 0 = no growth, -100 = all killed); settings: 10 µM unless noted
Method: Growth inhibition of the NCI-H522 human Non-Small Cell Lung tumor cell line is measured as a screen for anti-cancer activity. Cells are grown in 96 well plates and exposed to the test compound for 48 hours. Compounds are tested at a single concentration, which is 10^-5 M for most compounds. The reported endpoint is percent growth (GI% or GIPRCNT), where numbers from 0 - 100% represent growth inhibition, and numbers from -100% - 0 represent cell death. For example, a value of 40 represents 60% growth inhibition. A value of 0 means no net growth occurred over the course of the experiment. A value of -40 indicates 40% of cells at the beginning of the experiment died by the end of the experiment. A value of -100 means all cells are dead at the end of the experiment.
NCI-60 Human Tumor Cell Lines Screen was performed using the standard one-dose NCI protocol, which is described in more detail at https://dtp.cancer.gov/discovery_development/nci-60/default.htm.
Compounds with GIPRCNT values below 10 were considered active. Activity score was based on GIPRCNT using the following formula: […]
Score is 0 for GIPRCNT values of 100 or above, 50 for GIPRCNT values of 0, and 100 for GIPRCNT values of -100.

Structure (SMILES) | growth
CC(C)(C)n1cc(-c2ccnc(NCCNS(=O)(=O)c3ccc(O)cc3)c2)c(-c2cccc(O)c2)n1 | 94.8%
C=C(C)[C@@H]1CC[C@]2(C(=O)N3CCN(C)CC3)CC[C@]3(C)[C@H](CC[C@@H]4[C@@]5(C)CC[C@H](OC(=O)c6ccccc6C(=O)O)C(C)(C)[C@@H]5CC[C@]43C)[C@@H]12 | 84.2%
O=C(O)COc1ccc(Cl)c(Cl)c1 | 102%
CCCCCCCCCCCCCOC(=O)c1c(C)[nH]c(/C=C2\N=C(c3ccc[nH]3)C=C2OC)c1C | 5.93% (active)
CCO/C=N/C1=C(C#N)C(c2ccc(F)cc2)c2sc3c(F)cccc3c2O1 (stereo not given) | -22% (active)
COC(=O)c1cc(Br)ccc1O | 94.8%
CSc1nn2c(-c3ccc4ccccc4c3)ccnc2c1C#N | -23.4% (active)
O=C(Nc1ccccc1[N+](=O)[O-])c1ccc(Cl)c(Cl)c1 | 69.9%
NC(=O)c1cccc([C@@H]2O[C@H](CO)[C@@H](O)[C@H]2O)c1 | 42.2%
C=C(C)[C@@H]1CC[C@]2(C(N)=O)CC[C@]3(C)[C@H](CC[C@@H]4[C@@]5(C)CC[C@H](OCCC#N)C(C)(C)[C@@H]5CC[C@]43C)[C@@H]12 | 77.5%
Cc1ccc(/C=C/C(=O)Nc2ncc(Cc3ccc(F)cc3)s2)o1 | 38%
CN(C)CCN1C(=O)c2cccc3c(/C=C/CN4C(=O)c5cccc6cccc(c56)C4=O)ccc(c23)C1=O | 101%
CN1CCN(CC(=O)Nc2ccc3ncnc(Nc4ccc(Oc5cccc(C(F)(F)F)c5)c(Cl)c4)c3c2)CC1 | 18%
CC1(C)[C@@H](O[C@@H]2OC[C@@H](O[C@@H]3O[C@H](CO)[C@@H](O)[C@H](O)[C@H]3O[C@@H]3OC[C@@H](O)[C@H](O)[C@H]3O)[C@H](O)[C@H]2O[C@@H]2O[C@H](CO)[C@@H](O)[C@H](O)[C@H]2O)CC[C@]2(C)[C@H]3CC[C@]45OC[C@@]6(CC[C@](C)(C=O)C[C@H]64)[C@H](O)C[C@@]5(C)[C@]3(C)CC[C@@H]12 | -89.7% (active)
CC(=O)Oc1ccc(OC(C)=O)c2ccccc12 | 61.6%
O=C(NC(Cc1nnc2n(Cc3ccccc3)c(=O)c3c4c(sc3n12)CCCC4)c1ccccc1)c1ccccc1 (stereo not given) | 94.8%
CCOC(=O)C(=CNc1cnc(Nc2ccc(N3CCOCC3)cc2)nc1Oc1ccc(OC)cc1)C(=O)OCC | 76.3%
C=CN(C(=O)N1CCN(c2cc3c(cc2F)c(=O)c(C(=O)O)cn3C2CC2)CC1)c1nc(-c2ccc(OC)cc2)cs1 | 12.7%
CCOC(=O)c1c(C)nc2ccccc2c1/C=C/c1cccs1 | 57%
COc1ccc(/C=C/c2c(C(=O)/C=C/c3ccccc3)c(C)nc3ccccc23)cc1 | -24.5% (active)

Structure (SMILES) | growth
O=C1/C(=C\c2cccc3nccnc23)SC(=S)N1CCc1ccc(O)cc1 | 81.9%
O=c1c2c3c(sc2n2c(-c4cc(-c5ccccc5)no4)nnc2n1Cc1ccccc1)CCCC3 | 55.2%
O=S(=O)(Nc1cc(Sc2cccc3cccnc23)c(O)c2ccccc12)c1ccccc1 | -37.3% (active)
CN1CCN(C(=O)C(C)(C)c2ccc(C(=O)Nc3cn4cc(-c5ccncc5)ccc4n3)cc2)CC1 | -1.24% (active)
Cc1ccc(-c2nc(-c3cn(C)c4ncccc34)cs2)cc1 | 6.25% [100 µM] (active)
C/C(=N\O)c1ccc(NC(=O)CSc2nnc(-c3cc(-c4ccc(S(N)(=O)=O)cc4)nc4ccccc34)n2-c2ccccc2)cc1 | 67.4%
COc1ccc(Nc2ncccc2/C=C/C(=O)c2cc(OC)c(OC)c(OC)c2)cc1 | -76.5% (active)
CSC1=Nc2c(c(C)c(-c3ccccc3)n2CCCC(=O)O)C2=NC(=O)C[C@H](C)N12 | 93%
CN(Cc1ccccc1)c1nc(Cl)c(C2CC(c3ccccc3)=NN2c2ccccc2)s1 (stereo not given) | 77.8%
O=C1NC(=O)/C(=C/c2c(-c3ccccc3)nc3sc(COc4ccccc4)nn23)S1 | 83.6%
C/C(Cc1ccc(Cl)cc1)=C(\c1ccc(OCCCN(C)C)cc1)c1ccc(OC(=O)Cc2ccccc2)cc1 | 70.5%
COc1cc(NC(=O)c2cncnc2Nc2ccc3c(ccn3Cc3ccccn3)c2)cc(OC)c1 | 38.9%
COc1ccc(/C=C/c2ccc3ccccc3n2)c(OC)c1 | 72.5%
Nc1c(C(=O)Nc2cccc(Cl)c2)sc2nc3c(cc12)CCCC3 | 80.3%
CC1=C(CCC(C)NCc2ccc(OCCCN3CCCCC3)cc2)C(C)(C)CCC1 (stereo not given) | -79.4% (active)
O=C(Cc1cccc(OC(F)(F)F)c1)Nc1ccc(CCCCc2nnc(NC(=O)Cc3ccccn3)s2)nn1 | 44.3%
C/C(=N\O)[C@@H]1CC[C@]2(CO)CC[C@]3(C)[C@H](CC[C@@H]4[C@@]5(C)CCCNC(C)(C)[C@@H]5CC[C@]43C)[C@@H]12 | 90%
CCS/C(Nc1ccccc1)=C(\C#N)C(=O)Nc1ccc(OC)cc1 | 0.635% (active)
Cc1ccc2nc(-c3ccc(C(=O)NNC(=S)Nc4ccccc4)cc3)[nH]c2c1 | 95%
O=C1Nc2ccccc2/C1=C/c1cccn1C(=O)c1ccc(Cl)s1 | 37.8%

Reference: PubChem BioAssay (NCI)
